# In the supplement of paper PMC8728848:
# Many of the other results were omitted from the sample, so the strongest signals are more common in it than they were.
# Key:
# Assay in all cases: glycan array binding signal (z-score within array); higher = stronger binding
# Details in all cases: glycan notation: IUPAC condensed, linker removed
# Gal6S(b1-4)GlcNAc = target: Gal6S(b1-4)GlcNAc
# Summary of the method: (§1)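 Glycan array binding is given as a within-array Z-score, which can be read as non-binding when negative. The arrays, 3228 of them, came from the Consortium for Functional Glycomics database and were retained only where the protein sequence was available. Z-scores were averaged across arrays of the same protein sequence at different concentrations or buffers and across linkers.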
# [1] = target: GalNAc(a1-3)GalNAc(b1-3)Gal(a1-4)Gal(b1-4)GlcNAc
# Summary of the method: as §1
# GalNAc(b1-3)Gal = target: GalNAc(b1-3)Gal
# Summary of the method: as §1
# GalNAc(b1-4)GlcNAc6S = target: GalNAc(b1-4)GlcNAc6S
# Summary of the method: as §1
# [2] = target: Glc(a1-4)Glc(a1-4)Glc(a1-4)Glc
# Summary of the method: as §1
# Glc(a1-6)Glc(a1-6)Glc = target: Glc(a1-6)Glc(a1-6)Glc
# Summary of the method: as §1
# [3] = target: Glc(a1-6)Glc(a1-6)Glc(a1-6)Glc
# Summary of the method: as §1
# [4] = target: GlcNAc(a1-4)Gal(b1-4)GlcNAc(b1-3)Gal(b1-4)[Fuc(a1-3)]GlcNAc(b1-3)Gal(b1-4)[Fuc(a1-3)]GlcNAc
# Summary of the method: as §1
# [5] = target: GlcNAc(a1-6)Gal(b1-4)GlcNAc
# Summary of the method: as §1
# [6] = target: GlcNAc(b1-2)[GlcNAc(b1-6)]Man(a1-6)[GlcNAc(b1-2)Man(a1-3)]Man(b1-4)GlcNAc(b1-4)GlcNAc
# Summary of the method: as §1
# [7] = target: GlcNAc(b1-2)[GlcNAc(b1-6)]Man(a1-6)[GlcNAc(b1-4)][GlcNAc(b1-2)Man(a1-3)]Man(b1-4)GlcNAc(b1-4)GlcNAc
# Summary of the method: as §1
# [8] = target: GlcNAc(b1-3)Gal(b1-4)GlcNAc(b1-3)Gal(b1-4)GlcNAc(b1-3)GalNAc
# Summary of the method: as §1
# GlcNAc(b1-4)GlcNAc = target: GlcNAc(b1-4)GlcNAc
# Summary of the method: as §1
# [9] = target: GlcNAc(b1-4)GlcNAc(b1-4)GlcNAc(b1-4)GlcNAc(b1-4)GlcNAc
# Summary of the method: as §1
# [10] = target: GlcNAc(b1-6)Gal(b1-4)GlcNAc
# Summary of the method: as §1
# [11] = target: GlcNAc6S(b1-3)Gal(b1-4)GlcNAc
# Summary of the method: as §1
# [12] = target: Man(a1-2)Man(a1-2)Man(a1-6)[Man(a1-3)]Man
# Summary of the method: as §1
# [13] = target: Man(a1-2)Man(a1-3)[Man(a1-2)Man(a1-6)]Man(a1-6)[Man(a1-2)Man(a1-2)Man(a1-3)]Man
# Summary of the method: as §1
# [14] = target: Man(a1-3)[Man(a1-6)]Man(a1-6)[Man(a1-2)Man(a1-3)]Man(b1-4)GlcNAc(b1-4)GlcNAc
# Summary of the method: as §1
# [15] = target: Neu5Ac(a2-3)Gal(b1-4)GlcNAc(b1-2)Man
# Summary of the method: as §1
# [16] = target: Neu5Ac(a2-3)Gal(b1-4)GlcNAc(b1-3)Gal(b1-4)GlcNAc(b1-2)Man(a1-3)[Neu5Ac(a2-3)Gal(b1-4)GlcNAc(b1-3)Gal(b1-4)GlcNAc(b1-2)Man(a1-6)]Man(b1-4)GlcNAc(b1-4)GlcNAc
# Summary of the method: as §1
# [17] = target: Neu5Ac(a2-3)Gal(b1-4)GlcNAc(b1-6)[Neu5Ac(a2-3)Gal(b1-3)]GalNAc
# Summary of the method: as §1
# [18] = target: Neu5Ac(a2-3)Gal(b1-4)GlcNAc6S
# Summary of the method: as §1
# Neu5Ac(a2-6)Gal = target: Neu5Ac(a2-6)Gal
# Summary of the method: as §1
# [19] = target: Neu5Ac(a2-6)Gal(b1-4)GlcNAc(b1-2)Man(a1-3)[Neu5Ac(a2-6)Gal(b1-4)GlcNAc(b1-2)Man(a1-6)]Man(b1-4)GlcNAc(b1-4)[Fuc(a1-6)]GlcNAc
# Summary of the method: as §1
# [20] = target: Neu5Ac(a2-6)Gal(b1-4)GlcNAc(b1-3)Gal(b1-4)GlcNAc(b1-6)[Gal(b1-3)]GalNAc
# Summary of the method: as §1
# [21] = target: Neu5Ac(a2-6)Gal(b1-4)GlcNAc(b1-6)[Gal(b1-3)]GalNAc
# Summary of the method: as §1
# [22] = target: Neu5Gc(a2-3)Gal(b1-3)[Fuc(a1-4)]GlcNAc
# Summary of the method: as §1
binder,measurement,setting,value
VLRB.aGPA.23-GCN4-biotin (Petromyzon marinus) (protein) ACPSQCSCSGTEVNCAGKSLASVPAGIPTTTRVLYLNSNQITKLEPGVFDRLANLRELHLWGNQLVSLPPGVFDNLANLEKLWLNSNQLTSLPAGLFDRLVNLEHLGLCCMKLTELPSGAFDKLTRLKQLGLDQNQLKSIPDGAFARLPSLTHVWLHTNPWDCQCTDILYLSGWVAQHSSIVGEGWPWRHSPDSAKCSGTNTPVRAVTEASTSPSKCP,glycan array binding signal (z-score),Gal6S(b1-4)GlcNAc,-0.083
same,glycan array binding signal (z-score),[1],-0.076
same,glycan array binding signal (z-score),GalNAc(b1-3)Gal,-0.076
same,glycan array binding signal (z-score),GalNAc(b1-4)GlcNAc6S,-0.082
same,glycan array binding signal (z-score),[2],-0.064
same,glycan array binding signal (z-score),Glc(a1-6)Glc(a1-6)Glc,-0.077
same,glycan array binding signal (z-score),[3],-0.076
same,glycan array binding signal (z-score),[4],-0.069
same,glycan array binding signal (z-score),[5],-0.087
same,glycan array binding signal (z-score),[6],-0.079
same,glycan array binding signal (z-score),[7],-0.085
same,glycan array binding signal (z-score),[8],-0.084
same,glycan array binding signal (z-score),GlcNAc(b1-4)GlcNAc,-0.088
same,glycan array binding signal (z-score),[9],-0.086
same,glycan array binding signal (z-score),[10],-0.084
same,glycan array binding signal (z-score),[11],-0.08
same,glycan array binding signal (z-score),[12],-0.059
same,glycan array binding signal (z-score),[13],-0.081
same,glycan array binding signal (z-score),[14],0.041
same,glycan array binding signal (z-score),[15],-0.068
same,glycan array binding signal (z-score),[16],-0.005
same,glycan array binding signal (z-score),[17],-0.087
same,glycan array binding signal (z-score),[18],-0.079
same,glycan array binding signal (z-score),Neu5Ac(a2-6)Gal,-0.082
same,glycan array binding signal (z-score),[19],-0.074
same,glycan array binding signal (z-score),[20],-0.072
same,glycan array binding signal (z-score),[21],-0.077
same,glycan array binding signal (z-score),[22],-0.074
